HT1080NT lethal = qHTS for induction of synthetic lethality in tumor cells producing 2HG: qHTS for the HT-1080-NT fibrosarcoma cell line; Potency, µM (titrated, usually from 46.1 µM), for the others: at the top dose activity, negative = less viability, hits mostly cytotoxic; HT-1080-NT fibrosarcoma viability, CellTiter-Glo ATP luminescence, 48 h; actives 1.6% (n = 360,000);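 note: NT is the 2HG producing partner of a matched IDH1 knockdown line; potency is the fitted concentration of half-maximal effect; 0% = DMSO-treated cells and -100% = media-only wells without cells; nearly all actives have a fitted effect of over 55% in size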
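Viability of the 2HG-overproducing fibrosarcoma line after 48 hours of compound exposure at 37 degrees C was determined by luminescence with CellTiter-Glo, and concentration-effect curves were then fitted and categorized.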
DT40 TDP1 CPT = qHTS for Inhibitors of human tyrosyl-DNA phosphodiesterase 1 (TDP1): qHTS in cells in presence of CPT; chicken DT40 Tdp1-/-;hTDP1 cells + 20 nM CPT, ATP luminescence, 48 h; Potency, µM (titrated, usually from 46.2 µM), without a hit: at the highest dose activity change, negative = growth inhibition, most hits filed as inhibitors; actives 12% (n = 420,000); AID 686979, 2013; note: potency is the fitted concentration of half-maximal effect; nearly all actives have a fitted effect of over 55% in size
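Chicken DT40 Tdp1-/- cells complemented with human TDP1, 400 cells/well, exposed to compounds plus 20 nM camptothecin for at least 48 h at 37 C; viability read as ATP content by CellTiter-Glo luminescence.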
ELG1 DNA repair = qHTS screen for small molecules that inhibit ELG1-dependent DNA repair in human embryonic kidney (HEK293T) cells expressing luciferase-tagged ELG1 | actives 2.3% (n = 330,000) | HEK293T ELG1-luciferase reporter, luminescence, 16 h; DNA damage induced by 5-fluorouridine | Potency, µM (highest dose often 46.1 µM), without a hit: at the top dose activity change, negative = inhibition, most hits filed as inhibitors; note: potency is the fitted concentration of half-maximal effect; nearly all actives have a fitted effect of over 55% in size
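HEK293T cells expressing luciferase-tagged ELG1 (2,000/well) received 5-Fluorouridine plus compound or DMSO for 16 hr at 37 °C. Luciferase was read by ONE-Glo luminescence after 30 min at room temperature.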
HT1080 IDH1KD tx = qHTS for induction of synthetic lethality in tumor cells producing 2HG: qHTS for the HT-1080-IDH1KD cell line; AID 686971, 2013; actives 2% (n = 360,000); HT-1080 IDH1 knockdown viability, ATP luminescence, 48 h; Potency, µM (top dose mostly 46.1 µM), for inactives: at the highest dose activity, negative = toxicity, hits mostly cytotoxic;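 note: potency is the fitted concentration of half-maximal effect; 0% = DMSO wells and -100% = cell-free medium wells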
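Luminescent ATP read-out (CellTiter-Glo, 10 min at room temperature) after 48 h compound exposure at 37 °C gave viability of IDH1-knockdown HT-1080 cells. Activity was normalised to DMSO and cell-free wells, then fitted as concentration-response curves.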
TDP1 cell noCPT = qHTS for Inhibitors of human tyrosyl-DNA phosphodiesterase 1 (TDP1): qHTS in cells in absence of CPT. AID 686978, 2013. DT40 Tdp1-/- hTDP1 cells, no CPT, ATP luminescence, 48 h. actives 15% (n = 420,000). Potency, µM (titrated, usually from 46.2 µM), without a hit: at the top dose activity change, negative = growth inhibition, usual class: inhibitors; note: potency is the fitted concentration of half-maximal effect; nearly all actives have a fitted effect of over 55% in size
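Stably hTDP1-transfected Tdp1-null chicken DT40 cells were treated with library compounds minus camptothecin and grown for at least 48 hr at 37 °C, after which cellular ATP was quantified by luminescence.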
IL-1B inflam inh = qHTS for Inhibitors of Inflammasome Signaling: IL-1-beta AlphaLISA Primary Screen; actives 4.7% (n = 360,000); activity change, % at 57.5 µM; THP-1 LPS/ATP IL-1B secretion, AlphaLISA, 16 h; active compounds read low; in the data active = activity change below about -50%; inconclusive = mostly about -30% to -49%
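THP-1 cells pretreated 1 hr with compounds (up to 57.5 uM final), then stimulated with LPS (250 ng/mL final) plus ATP (1.25 mM final); secreted IL-1B measured by AlphaLISA after 16 hr, decreased signal indicating inhibition.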
The depositor's hits bear a star. In the library only some 19% were active in any assay of this set; here they are far more common. Unless noted, calls come from the whole dose curve; as a rule, active = well fitted curve in the direction sought with a large enough effect; inconclusive = small, poorly fitted or top-dose-only effect, or another doubt; inactive = no such curve, though single readings can be large; an effect the other way counts as inactive or inconclusive. Unless noted, % is set by controls: 0 for no effect and ±100 for the full control effect.

CCCc1nc2ccccc2n2c(-c3ccc(C)cc3)c3c(=O)n(C)c(=O)n(C)c3c12 was read as DT40 TDP1 CPT 23.1µM* and TDP1 cell noCPT 25.9µM*.
COc1ccc(-c2csc3nc[nH]c(=O)c23)cc1OC was read as HT1080NT lethal 4.7%, DT40 TDP1 CPT 0.2%, ELG1 DNA repair 3.3%, HT1080 IDH1KD tx 3.7%, TDP1 cell noCPT 2.6% and IL-1B inflam inh 6.4.
Screening Cc1ccccc1C(=O)N1CCc2cc(-c3csc(NC(=O)CN4CCCC4)n3)ccc21 returned HT1080NT lethal inconclusive, DT40 TDP1 CPT inconclusive, ELG1 DNA repair inconclusive, HT1080 IDH1KD tx inconclusive, TDP1 cell noCPT inconclusive and IL-1B inflam inh 21.6.
`COc1ccc(N2C(=O)CSC23C(=O)N(CC(=O)NCCc2ccccc2)c2ccccc23)cc1` (stereo not given) gave DT40 TDP1 CPT 16.4µM* and TDP1 cell noCPT inconclusive.
`Cc1ccc(-c2noc(-c3nnn(-c4ccc(Br)cc4F)c3C)n2)cc1` gave DT40 TDP1 CPT inconclusive and TDP1 cell noCPT -27.7%.
For N#Cc1ccc(NC(=S)NC(=O)CCc2ccc(S(=O)(=O)N3CCOCC3)cc2)cc1 the results were HT1080NT lethal 21.9%, DT40 TDP1 CPT 13µM*, ELG1 DNA repair 3.7%, HT1080 IDH1KD tx -11.6%, TDP1 cell noCPT inconclusive and IL-1B inflam inh 23.1.
CCc1ccc(CN2CCC(n3nccc3NC(=O)Cc3ccccc3)CC2)o1 was read as HT1080NT lethal -1.2%, DT40 TDP1 CPT -13.7%, ELG1 DNA repair inconclusive, HT1080 IDH1KD tx 4.8%, TDP1 cell noCPT inconclusive and IL-1B inflam inh 0.0.
`CCc1nc(SCC(=O)Nc2nnc(CC)s2)c2c(C)c(C)sc2n1` gave HT1080NT lethal 28.0%, DT40 TDP1 CPT -7.6%, ELG1 DNA repair 0.2%, HT1080 IDH1KD tx 24.0%, TDP1 cell noCPT -4.1% and IL-1B inflam inh 29.3.
For CCN(CC)c1ccc(NC(=O)c2cnn3c(C(F)F)cc(-c4ccccc4)nc23)cc1 the results were DT40 TDP1 CPT inconclusive and TDP1 cell noCPT 13µM*.
O=C(Cc1ccc([N+](=O)[O-])cc1)Oc1ccccc1 was read as HT1080NT lethal 3.5%, DT40 TDP1 CPT 7.5%, HT1080 IDH1KD tx 14.2%, TDP1 cell noCPT -1.2% and IL-1B inflam inh 6.8.
Screening CC(NCC(=O)Nc1cc(S(=O)(=O)N2CCOCC2)ccc1N1CCOCC1)c1ccco1 (stereo not given) returned HT1080NT lethal 4.3%, DT40 TDP1 CPT -13.7%, ELG1 DNA repair -19.5%, HT1080 IDH1KD tx -1.2%, TDP1 cell noCPT 8.2% and IL-1B inflam inh 0.0.
Screening CCOC(=O)/C=C/C(=O)OCC(=O)Nc1ccc([N+](=O)[O-])cc1 returned HT1080NT lethal 3.1%, DT40 TDP1 CPT inconclusive, ELG1 DNA repair 9.7%, HT1080 IDH1KD tx 0.4%, TDP1 cell noCPT -18.8% and IL-1B inflam inh inconclusive.
CC1(C)CC(=O)c2c(nc(SCC(=O)Nc3nsc(-c4ccccc4)n3)c(C#N)c2-c2ccccc2)C1 was read as HT1080NT lethal 14.0%, DT40 TDP1 CPT 5.17µM*, ELG1 DNA repair inconclusive, HT1080 IDH1KD tx 12.4%, TDP1 cell noCPT 4.61µM* and IL-1B inflam inh inconclusive.
Screening CCOC(=O)c1ccccc1OCc1cc(C2Nc3ccccc3C(=O)N2c2cccc3ccccc23)ccc1OC (stereo not given) returned DT40 TDP1 CPT 5.6% and TDP1 cell noCPT inconclusive.
`Cn1nc(C(C)(C)C)cc1C(=O)NCc1ccc(N2CCCC2=O)cc1` gave HT1080NT lethal inconclusive, DT40 TDP1 CPT 3.26µM*, ELG1 DNA repair -22.1%, HT1080 IDH1KD tx inconclusive, TDP1 cell noCPT 2.31µM* and IL-1B inflam inh -11.7.
Screening Cc1ccc(NC(=O)CN(C)S(=O)(=O)c2cnc[nH]2)cc1 returned DT40 TDP1 CPT 14.8% and TDP1 cell noCPT -2.7%.
For COCCCNC(=O)C1=CCN(S(=O)(=O)c2ccc(OC)cc2)CC1 the results were HT1080NT lethal 8.1%, DT40 TDP1 CPT 0.7%, ELG1 DNA repair 0.0%, HT1080 IDH1KD tx 10.4%, TDP1 cell noCPT 29.1% and IL-1B inflam inh 2.5.
O=C1CSC2(C(=O)N(Cc3ccccc3)c3ccccc32)N1c1ccc(Cl)cc1 (stereo not given) was read as DT40 TDP1 CPT 16.4µM* and TDP1 cell noCPT 20.6µM*.
`Cc1cccc(OCCC(=O)NNC(=O)c2ccoc2C)c1` gave HT1080NT lethal 14.0%, DT40 TDP1 CPT -19.8%, ELG1 DNA repair 8.8%, HT1080 IDH1KD tx -0.9%, TDP1 cell noCPT -3.3% and IL-1B inflam inh 18.4.
`Nc1ccnc(=O)[nH]1` gave HT1080NT lethal inconclusive, DT40 TDP1 CPT -9.5%, ELG1 DNA repair 3.7%, HT1080 IDH1KD tx 5.8%, TDP1 cell noCPT 6.4% and IL-1B inflam inh 22.4.
Cc1ccc(-c2nnc3ccc(SCC(=O)OCc4ccccc4)nn23)cc1 was read as DT40 TDP1 CPT -1.0% and TDP1 cell noCPT inconclusive.
